Shown is part of a subset that was picked to be rich in hits.
TbREL1 inh: TbREL1 inhibition, primary screen; P86926; 0.49% of 89,000 active; AID 1117264; TbREL1 RNA ligation, FRET fluorescence; inhibition, % at 9.66 µM;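 active = inhibition above the mean inhibition across all screened compounds plus 3 SD, cut at about 11% in these data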;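 note: 0% = plate median of test wells and 100% = NSC42067 control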
Target sequence (P86926 whole entry, looked up): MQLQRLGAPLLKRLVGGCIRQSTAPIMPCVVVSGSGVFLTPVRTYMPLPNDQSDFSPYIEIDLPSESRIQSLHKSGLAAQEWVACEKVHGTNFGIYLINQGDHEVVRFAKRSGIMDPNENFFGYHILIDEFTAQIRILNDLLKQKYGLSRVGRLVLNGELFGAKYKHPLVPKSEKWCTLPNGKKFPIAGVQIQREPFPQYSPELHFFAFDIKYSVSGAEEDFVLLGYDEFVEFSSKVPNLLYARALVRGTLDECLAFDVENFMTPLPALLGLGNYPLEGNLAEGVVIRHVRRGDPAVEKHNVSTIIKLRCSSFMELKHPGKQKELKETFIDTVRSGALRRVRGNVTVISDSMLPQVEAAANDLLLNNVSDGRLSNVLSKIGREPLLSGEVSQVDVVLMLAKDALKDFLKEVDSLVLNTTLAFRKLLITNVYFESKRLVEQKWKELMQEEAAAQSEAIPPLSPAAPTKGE
TbREL1 confirm: TbREL1 inhibition, confirmation; TbREL1 RNA ligation, FRET fluorescence; 37% of 390 active; inhibition, % at 9.66 µM; shares compounds with TbREL1 inh;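 active = mean inhibition across replicates above a set limit taken from the earlier primary screen, cut at about 11% in these data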;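 note: 0% = REL1 with substrate and DMSO and 100% = REL1 plus control inhibitor NSC42067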
Numbers without * were called inactive.

SMILES | TbREL1 inh | others
C[C@@H]1Cc2cc(O)c(O)c(O)c2C(=O)O1 | 1
COc1cccc(CCNS(=O)(=O)c2c(C)n[nH]c2C)c1 | 2
COc1ccc(-c2noc(CN(C)Cc3ccccc3)n2)cc1 | -2
C[C@H]1[C@@H](OC(=O)Nc2ccc(Cl)cc2)CC[C@@]23CCCN2C(=O)CCC[C@@H]13 | -5
Cc1cccc(C(=O)N[C@H]2CC[C@@]34CCCN3C(=O)CCC[C@H]4[C@H]2C)c1 | 5
O=C(Nc1ccc(F)cc1)OCc1cn(Cc2ccc(F)c(F)c2)nn1 | -2
COc1cccc(OC)c1OCCCSc1nc(C)cc(=O)[nH]1 | 4
COCCCNC(=O)c1oc(=O)c2ccccc2c1-c1ccc(C)cc1 | 1
CCOC(=O)c1ccc(NC(=O)CSc2nnc(-c3cccc(C)c3)n2C)cc1 | 1
O=C(NCc1ccccc1)N1CCC(c2nc3ccc(Cl)cc3[nH]2)CC1 | 1
CSCCCNC(=O)c1oc(=O)c2ccccc2c1-c1ccc(C)cc1 | -4
O=C(NC1(O)C(=O)c2ccccc2C1=O)c1ccccc1 | 22* | TbREL1 confirm=49*
CCC[C@H]1[C@@H](NC(=O)C(c2ccccc2)c2ccccc2)CC[C@@]23CCCN2C(=O)CCC[C@@H]13 | -5
O=C(Nc1nccs1)c1cnccn1 | 7
O=C1CCC[C@H]2C[C@H](NCc3ccc(Cl)c(C(F)(F)F)c3)CC[C@]23CCCN13 | 4
CCOc1ccccc1OCC(=O)Nc1ccc(Cl)cc1Cl | -1
COc1ccccc1C(=O)NCC(=O)NNC(=O)c1cccs1 | 1
O=C(Cn1nnc(-c2ccc(N3CCOCC3)cc2)n1)c1ccccc1 | 1
COc1ccc(-c2nn3cnnc3s2)cc1OC | 11* | TbREL1 confirm=4
C[C@H]1[C@@H](NCc2cccs2)CC[C@@]23CCCN2C(=O)CCC[C@@H]13 | -4
CC(=O)N1CCCN(C(=O)CN2C(=O)CC(C)(C)S(=O)(=O)c3ccccc32)CC1 | 0
COC(=O)c1ccc(Cn2ccc3ccc(-c4ccc5ccn(C(=O)c6ccccc6C)c5c4)cc32)cc1 | -1
COc1ccc(CNC(=O)CN(C)Cc2ccc(SC)cc2)cc1 | -1
COc1ccccc1NS(=O)(=O)c1cccc(C(=O)NNC(=O)c2ccc(NC(C)=O)cc2)c1 | 16* | TbREL1 confirm=1
Cc1ccc(C(=O)C2CCN(CC(=O)N3CCCC3)CC2)cc1 | -1
SMILES | TbREL1 inh | others
C[C@H]1[C@@H](NC(=O)c2ccc(O)cc2)CC[C@@]23CCCN2C(=O)CCC[C@@H]13 | -4
COC(=O)C1=C(C)N(Cc2cccc(C(F)(F)F)c2)C(=NCc2ccccc2C(F)(F)F)NC1c1ccccc1C(F)(F)F (configuration not stated) | 16* | TbREL1 confirm=24*
CCC[C@H]1[C@@H](OC(=O)NCc2ccc(C)cc2)CC[C@@]23CCCN2C(=O)CCC[C@@H]13 | -3
Nc1cccc(S(=O)(=O)c2cccc(N)c2)c1 | 2
CCN=C1NC(c2ccc(F)cc2)C(C(=O)OC)=C(C)N1Cc1ccc(C(F)(F)F)cc1 (configuration not stated) | 4
O=C(c1cc2cc([N+](=O)[O-])ccc2s1)N1CCCCC1 | 12* | TbREL1 confirm=1
C[C@H]1[C@@H](NC(=O)C2CCC2)CC[C@@]23CCCN2C(=O)CCC[C@@H]13 | 2
CC(NCc1ccco1)C(=O)N1CCN(c2ccc(F)cc2)CC1 (configuration not stated) | -1
CCOC(=O)Cn1c2ccc(C)cc2c2nc(C)sc21 | 55* | TbREL1 confirm=5
CN(C)CCCN(C(=O)c1ccc(S(=O)(=O)N2CCc3ccccc32)cc1)c1nc2ccc(F)cc2s1 | 12* | TbREL1 confirm=8
CCC[C@H]1[C@@H](OC(=O)NCc2ccc(Cl)cc2)CC[C@@]23CCCN2C(=O)CCC[C@@H]13 | -3
CC(=O)N1CCc2cc(Br)c(S(=O)(=O)CCC(=O)N3CCN(c4ccccn4)CC3)cc21 | 5
COc1ccc(-c2nn3c(COc4ccccc4)nnc3s2)cc1OC | 0
COC(=O)C1=C(C)N(Cc2ccc(C(F)(F)F)cc2)C(=NCc2ccc(OC)cc2)NC1c1ccccc1C(F)(F)F (configuration not stated) | 17* | TbREL1 confirm=14*
COc1ccc(-c2cc(-c3ccccc3)nc(SCC(=O)Nc3nccs3)c2C#N)cc1 | -1
CC1CCCCN1C(=O)c1ccc(CNC(=O)c2cccc(Br)c2)cc1 (configuration not stated) | 0

Screens from PubChem.
